Compound activity (PubChem BioAssay)
NOMO-1 viab = STK33 inhibitor candidate reducing NOMO-1 cell viability. NOMO-1 AML viability, CellTiter-Glo luminescence, 72 h. inhibition, % (concentration not given with the values). 37,000 tested, 7.5% active. AID 2330; in the data active = inhibition above about 80%; inconclusive = no clear call, values can overlap the other calls
PD-1 reversal = reversal of PD-1 mediated T-cell inhibition. primary human CD4 T cells, PD-L1 beads, CellTiter-Glo 96 h. activation, % (test concentration not listed). 29,000 tested, under 10 active. AID 2316; call rule not given here
STK33 inh = human STK33 kinase inhibition; ADP-Glo luminescence, MBP substrate; inhibition, % at 12.5 µM; 27,000 tested, 0.44% active; Q9BYT3; in the data active = inhibition above about 20%; inconclusive = no clear call, values can overlap the other calls
Target sequence (Q9BYT3 whole entry, looked up): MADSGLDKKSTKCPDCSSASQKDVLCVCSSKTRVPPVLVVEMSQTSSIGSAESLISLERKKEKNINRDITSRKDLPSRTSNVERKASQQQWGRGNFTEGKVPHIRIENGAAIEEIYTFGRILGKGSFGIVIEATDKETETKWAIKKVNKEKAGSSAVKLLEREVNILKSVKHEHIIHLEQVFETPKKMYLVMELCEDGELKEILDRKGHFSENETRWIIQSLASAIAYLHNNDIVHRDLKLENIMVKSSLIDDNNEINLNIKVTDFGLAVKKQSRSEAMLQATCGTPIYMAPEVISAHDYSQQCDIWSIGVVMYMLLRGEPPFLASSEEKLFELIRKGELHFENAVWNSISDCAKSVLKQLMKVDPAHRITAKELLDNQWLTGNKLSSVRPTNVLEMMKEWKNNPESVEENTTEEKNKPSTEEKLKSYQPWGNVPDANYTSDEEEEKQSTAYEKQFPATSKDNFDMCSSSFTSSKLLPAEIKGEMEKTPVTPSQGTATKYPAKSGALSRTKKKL
Each line names hits and unclear results; the compound was inactive in the other large screens. The entries come from a sample that favours hits as a whole.

C[C@H]1CN([C@@H](C)CO)C(=O)c2cccc(NC(=O)Nc3ccc(F)cc3)c2O[C@H]1CN(C)Cc1ccc(C(F)(F)F)cc1	none (no result: STK33 inh)
C=CC(C)(C)[C@@]12C[C@H]3C(=O)N[C@H]([C@@H](C)CC)C(=O)N3[C@@H]1Nc1ccccc12	none
CC(C)NC(=O)Nc1ccc2c(c1)CC(=O)N([C@@H](C)CO)C[C@H](C)[C@H](CN(C)Cc1ccc(Oc3ccccc3)cc1)O2	none (no result: PD-1 reversal)
Cc1cc(C(=O)Nc2cccc3c2O[C@@H](CN(C)C(=O)Nc2c(C)noc2C)[C@@H](C)CN([C@@H](C)CO)C3=O)n(C)n1	none (no result: PD-1 reversal, STK33 inh)
CCN(CC(=O)Nc1ccc(Br)cc1F)S(=O)(=O)c1ccc(Cl)cc1	none
C[C@@H]1CN([C@H](C)CO)C(=O)Cc2cc(N(C)C)ccc2O[C@H]1CN(C)Cc1ccccc1	none (no result: PD-1 reversal)
C[C@@H]1CN([C@@H](C)CO)C(=O)Cc2cc(N(C)C)ccc2O[C@@H]1CN(C)Cc1ccccc1	NOMO-1 viab 122.2 (no result: PD-1 reversal)
O=[N+]([O-])c1ccc(NCCNS(=O)(=O)c2ccc(Cl)cc2)cc1	none
C[C@H]1CN([C@@H](C)CO)C(=O)Cc2cc(NS(C)(=O)=O)ccc2O[C@@H]1CN(C)Cc1ccc(Oc2ccccc2)cc1	none
C[C@@H]1CN([C@@H](C)CO)C(=O)Cc2cc(NC(=O)CCCCCC(=O)Nc3ccccc3N)ccc2O[C@@H]1CN(C)CC1CCCCC1	NOMO-1 viab 136 (no result: STK33 inh)
Cc1cc2c(CO)cc(SCC(O)C(=O)O)cc2o1 (stereo not given)	none (no result: NOMO-1 viab, PD-1 reversal)
COC(=O)CNC(=O)c1cn(-c2ccccc2)nc1-c1ccc(OC)cc1	NOMO-1 viab 113
C[C@H]1CN([C@@H](C)CO)C(=O)Cc2cc(NC(=O)Nc3ccccc3)ccc2O[C@H]1CN(C)Cc1ccc(C(F)(F)F)cc1	NOMO-1 viab 127.2 (no result: PD-1 reversal, STK33 inh)
C[C@H]1CN([C@@H](C)CO)C(=O)c2cc(N(C)C)ccc2O[C@H]1CN(C)S(=O)(=O)c1ccc(Cl)cc1	none
C[C@@H]1CN([C@H](C)CO)C(=O)Cc2cc(NS(=O)(=O)c3ccccc3)ccc2O[C@@H]1CN(C)Cc1ccc(Oc2ccccc2)cc1	NOMO-1 viab inconclusive
C[C@H]1CN([C@@H](C)CO)C(=O)c2cccc(NC(=O)C3CCCCC3)c2O[C@H]1CN(C)C(=O)Nc1ccc(F)cc1	none (no result: STK33 inh)
CC1CC(=O)c2c(ccc3c2C(=O)c2cccc(O)c2C3O)C1 (stereo not given)	NOMO-1 viab 118
COC(=O)C[C@H]1C(C)(C)C(=O)[C@@H]2CC3=C4CC(=O)O[C@@H](c5ccoc5)[C@]4(C)CCC3[C@@]1(C)C2=O (stereo not given in full)	none (no result: PD-1 reversal)
N/C(=N/C(=O)N1CCOCC1)c1ccccc1	none
N#CC(=C(/N)Sc1ccccc1N)/C(C#N)=C(\N)Sc1ccccc1N	NOMO-1 viab 94 (no result: PD-1 reversal)
C=CC(C)(C)[C@@]12C[C@H]3C(=O)Nc4ccccc4C(=O)N3[C@@H]1Nc1ccccc12	NOMO-1 viab 91.9
COC(=O)c1c(-c2c(Cl)cccc2Cl)noc1NC(=O)NCc1ccccc1	NOMO-1 viab 104 (no result: STK33 inh)
C[C@@H]1CN([C@@H](C)CO)C(=O)c2cccc(NC(=O)c3nc4ccccc4s3)c2O[C@H]1CN(C)Cc1ccc(C(F)(F)F)cc1	NOMO-1 viab inconclusive (no result: STK33 inh)
C[C@@H]1CN([C@@H](C)CO)C(=O)c2cc(N(C)C)ccc2O[C@H]1CN(C)Cc1ccc2c(c1)OCO2	none (no result: PD-1 reversal, STK33 inh)
COc1ccc(NC(=O)Nc2ccc3c(c2)CC(=O)N([C@@H](C)CO)C[C@@H](C)[C@@H](CN(C)Cc2ccc(Oc4ccccc4)cc2)O3)cc1	none (no result: PD-1 reversal, STK33 inh)
COc1cc(C[C@@H]2CO[C@@H](c3ccc(O)c(OC)c3)[C@@H]2CO)ccc1O	none
C[C@H](CO)N1C[C@H](C)[C@@H](CN(C)Cc2ccc(Oc3ccccc3)cc2)Oc2c(NC(=O)c3nc4ccccc4s3)cccc2C1=O	NOMO-1 viab 86.7 (no result: STK33 inh)
C[C@H]1CN([C@@H](C)CO)C(=O)c2cc(NS(=O)(=O)c3ccc(Cl)cc3)ccc2O[C@H]1CN(C)C(=O)Nc1cccc2ccccc12	none
Cc1ccc(S(=O)(=O)Nc2cccc3c2O[C@@H](CN(C)Cc2ccc(Oc4ccccc4)cc2)[C@@H](C)CN([C@H](C)CO)C3=O)cc1	NOMO-1 viab 86 (no result: STK33 inh)
C[C@@H]1CN([C@H](C)CO)C(=O)c2cccc(NS(=O)(=O)c3ccc(Cl)cc3)c2O[C@H]1CN(C)Cc1ccc(-c2ccccc2)cc1	none (no result: PD-1 reversal, STK33 inh)
COc1ccc(S(=O)(=O)Nc2ccc3c(c2)CC(=O)N([C@H](C)CO)C[C@@H](C)[C@H](CN(C)Cc2ccc(-c4ccccc4)cc2)O3)cc1	none
C[C@H]1CN([C@@H](C)CO)C(=O)c2cc(NC(=O)NC3CCCCC3)ccc2O[C@H]1CN(C)C(=O)Nc1cccc2ccccc12	none
O=C(COc1cc(O)c2c(=O)c3ccccc3oc2c1)c1ccc(Cl)cc1	NOMO-1 viab 116.8
C[C@@H]1CN([C@H](C)CO)C(=O)Cc2cc(NS(=O)(=O)c3ccccc3)ccc2O[C@H]1CN(C)Cc1ccc(Cl)c(Cl)c1	NOMO-1 viab 111.1
c1ccc(-c2nc3ccc(Cc4ccc5nc(-c6ccccn6)c(-c6ccccn6)nc5c4)cc3nc2-c2ccccn2)nc1	none
COc1cccc(NC(=O)CSc2nnc(-c3ccc(Cl)cc3)n2-c2cccc(C)c2)c1	NOMO-1 viab 123
Cc1n[nH]c(C)c1SCC(=O)Nc1cccc(Br)c1	none (no result: PD-1 reversal)
C[C@@H]1CN([C@@H](C)CO)C(=O)Cc2cc(NS(=O)(=O)c3ccccc3)ccc2O[C@@H]1CN(C)Cc1ccc(-c2ccccc2)cc1	none
C[C@H]1CN([C@@H](C)CO)C(=O)c2cccc(NS(=O)(=O)c3ccc(Cl)cc3)c2O[C@H]1CN(C)Cc1ccc(-c2ccccc2)cc1	NOMO-1 viab 84 (no result: STK33 inh)
C[C@@H]1CN([C@H](C)CO)C(=O)Cc2cc(NS(=O)(=O)c3ccccc3)ccc2O[C@@H]1CN(C)Cc1ccc(Cl)c(Cl)c1	NOMO-1 viab 84.9
CCOc1ccc(-n2c(SCc3cccc([N+](=O)[O-])c3)nnc2-c2ccncc2)cc1	none
C[C@@H]1CN([C@H](C)CO)C(=O)Cc2cc(NC(=O)Nc3ccc(F)cc3)ccc2O[C@@H]1CN(C)Cc1ccc(Oc2ccccc2)cc1	NOMO-1 viab 114
CCCCC/C=C\C/C=C\C(O)CCCCCCC(=O)O (stereo not given)	none
CC(=O)O[C@H]1CC[C@@]2(C)C(C[C@@H](OC(C)=O)[C@@]3(C)C4=CC(=O)O[C@@H](c5ccoc5)[C@]4(C)CCC23)C1(C)C (stereo not given in full)	none (no result: PD-1 reversal)
COC(=O)CNC(=O)c1cn(-c2ccccc2)nc1-c1cccc(Br)c1	none (no result: PD-1 reversal)
Cc1ccc(S(=O)(=O)Nc2ccc3c(c2)CC(=O)N([C@H](C)CO)C[C@H](C)[C@H](CN(C)Cc2ccc(-c4ccccc4)cc2)O3)cc1	NOMO-1 viab 84 (no result: PD-1 reversal)
Cc1cc(I)ccc1NC(=O)CN(c1cc(Cl)c(Cl)cc1Cl)S(C)(=O)=O	none
Cc1cc(C(=O)Nc2cccc3c2O[C@@H](CN(C)Cc2ccc(C(F)(F)F)cc2)[C@@H](C)CN([C@H](C)CO)C3=O)n(C)n1	none (no result: PD-1 reversal, STK33 inh)
C[C@H]1CN([C@@H](C)CO)C(=O)Cc2cc(NS(=O)(=O)c3ccc(F)cc3)ccc2O[C@@H]1CN(C)Cc1ccc(-c2ccccc2)cc1	NOMO-1 viab 122 (no result: PD-1 reversal)
COc1cc(CC(C)C(C)Cc2ccc(O)c(OC)c2)ccc1O (stereo not given)	NOMO-1 viab 121.2
Cc1ccc(S(=O)(=O)N(C)C[C@@H]2Oc3ccc(NS(=O)(=O)c4c(C)noc4C)cc3C(=O)N([C@H](C)CO)C[C@H]2C)cc1	none
